A selection: hits, their analogues and other compounds. The true share with any hit is near 17%.
DT40 TDP1 no CPT – qHTS for Inhibitors of human tyrosyl-DNA phosphodiesterase 1 (TDP1): qHTS in cells in absence of CPT | 420,000 compounds, 15% hits | Potency, µM (top dose mostly 46.2 µM), inactives show at the top dose activity change, negative = growth inhibition, hits mostly inhibitors | DT40 Tdp1-/- hTDP1 cells, no CPT, ATP luminescence, 48 h; further: on the % scale 0 is the no-effect control and ±100 the full control effect; nearly all actives have a fitted effect of over 55% in size
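Stably hTDP1-transfected Tdp1-null chicken DT40 cells were treated with library compounds minus camptothecin and grown for at least 48 hr at 37 °C, after which cellular ATP was quantified by luminescence.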
S2 tox – cell viability loss in ATXN counter-screen | 400,000 compounds, 0.49% hits | AID 651635 | Potency, µM (doses to about 56.7 µM), most hits filed as cytotoxic | S2 cells (HEK-293 line with an ATXN2-luciferase reporter) viability, CellTiter-Fluor protease fluorescence, 24 h; further: nearly all actives have a fitted effect of over 40% in size
HepG2 tox – counter-screen for TGF-b inhibitors: cytotoxicity in HepG2 cells; Potency, µM (doses to about 46.1 µM), inactives show at the top dose activity change, negative = cytotoxicity, usual class: cytotoxic; 410,000 compounds, 0.76% hits; HepG2 CAGA-GFP viability, ATP luminescence, 18 h
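HepG2 CAGA-GFP cells (1000/well, DMEM with 1% FBS) received compound, then TGF-beta at 500 pg/mL final, and were incubated 18 hours at 37 degrees C. Viability was read by CellTiter-Glo luminescence. Media-only wells were set as complete cell-killing and DMSO as no toxicity.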
ATXN2 expr inh – reduces ATXN2 reporter expression in HEK-293 cells. HEK-293 ATXN2-luciferase reporter, luminescence, 24 h. 360,000 compounds, 0.72% hits. Potency, µM (top dose mostly 57 µM), without a hit: at the highest dose activity change, negative = inhibition, hits mostly inhibitors; further: on the % scale 0 is the no-effect control and ±100 the full control effect; nearly all actives have a fitted effect of over 55% in size
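ATXN2-luciferase reporter cells (luciferase flanked by upstream and downstream ATXN2 gene portions) were treated 24 h at 37 °C with compounds at up to 57 uM. SteadyGlo luminescence gave expression; GF-AFC fluorescence gave viability.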
TGFb SMAD3 inh – TGF-b pathway inhibition | HepG2 CAGA-GFP TGF-b/SMAD3 reporter, GFP fluorescence, 18 h; TGF-beta stimulated, 500 pg/mL final | Potency, µM (series often up to 46.1 µM), without a hit: top-dose activity, negative = inhibition, hits mostly inhibitors | 410,000 compounds, 1.2% hits; further: on the % scale 0 is the no-effect control and ±100 the full control effect; nearly all actives have a fitted effect of over 65% in size
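Per well, imaged GFP fluorescence of HEPG2 CAGA-GFP cells gives the signal; cells get compound, then TGF-beta (500 pg/mL final), 18 h at 37 degrees C; %Activity versus -TGF-beta and +DMSO controls.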
DT40 TDP1 CPT – growth inhibition of DT40 Tdp1-/-;hTDP1 cells with camptothecin (screen for TDP1 inhibitors); chicken DT40 Tdp1-/-;hTDP1 cells + 20 nM CPT, ATP luminescence, 48 h; Potency, µM (top dose mostly 46.2 µM), for inactives: at the highest dose activity change, negative = growth inhibition, hits mostly inhibitors; 420,000 compounds, 12% hits; AID 686979; further: on the % scale 0 is the no-effect control and ±100 the full control effect; nearly all actives have a fitted effect of over 55% in size
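Chicken DT40 Tdp1-/- cells stably complemented with human TDP1 were seeded at 400 cells/well in medium containing 20 nM camptothecin, exposed to pin-transferred compounds, and grown at 37 °C for at least 48 hr. Viability was read as ATP luminescence.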
Starred values were filed as active, the others as inactive; [ ] = remark or other dose. The call rests on the fitted dose curve; in most records, active means well fitted curve in the direction sought with a large enough effect; inconclusive means small, poorly fitted or top-dose-only effect, or another doubt; inactive means no such curve, though single readings can be large; an effect the other way counts as inactive or inconclusive. Potency means the concentration at half of the fitted maximal effect.

O=C(N/N=C/c1cccnc1)c1cc(-c2ccc(Br)cc2)nc2ccccc12 was read as DT40 TDP1 no CPT 8.2µM*, S2 tox inactive, HepG2 tox -9%, ATXN2 expr inh -24%, TGFb SMAD3 inh inconclusive and DT40 TDP1 CPT 12µM*.
Cn1c(=O)c(=O)n(C)c2cc(N3CCOCC3)c(NS(=O)(=O)c3ccc(Br)cc3)cc21 was read as DT40 TDP1 no CPT -9%, S2 tox inactive, HepG2 tox -4%, ATXN2 expr inh -22%, TGFb SMAD3 inh -5% and DT40 TDP1 CPT -30%.
For CC1(C)C(=O)NC2=C1C(=O)C(=O)c1ccccc12 the results were DT40 TDP1 no CPT 0.94µM* and DT40 TDP1 CPT 1.3µM*.
`CC(C)CC[n+]1ccccc1/C=C/c1ccc(N(C)C)cc1` gave DT40 TDP1 no CPT 0.026µM*, S2 tox inconclusive, HepG2 tox -22%, ATXN2 expr inh inconclusive, TGFb SMAD3 inh 33% and DT40 TDP1 CPT 0.018µM*.
CSCCC(C(=O)Nc1c(C)cccc1C)N1CCC(Cc2ccccc2)CC1 (stereo not given) was read as DT40 TDP1 no CPT 18µM*, S2 tox inactive, HepG2 tox -33%, ATXN2 expr inh -17%, TGFb SMAD3 inh inconclusive and DT40 TDP1 CPT 16µM*.
Screening O=C(CCc1nnc(Cc2ccc3c(c2)OCO3)o1)NCc1nc2ccccc2s1 returned DT40 TDP1 no CPT 18%, S2 tox inactive, HepG2 tox -7%, ATXN2 expr inh 1%, TGFb SMAD3 inh 3% and DT40 TDP1 CPT 4%.
Screening Cc1ccccc1NC(=O)c1ccc(Cl)c(NC(=O)c2ccncc2)c1 returned DT40 TDP1 no CPT -16%, S2 tox inactive, HepG2 tox -5%, ATXN2 expr inh 0%, TGFb SMAD3 inh 13% and DT40 TDP1 CPT -5%.
`CCn1c(=O)n(CC)c2cc(N3CCCC3)c(NC(=O)c3cccc(Cl)c3)cc21` gave DT40 TDP1 no CPT 9.2µM*, S2 tox inactive, HepG2 tox -15%, ATXN2 expr inh -26%, TGFb SMAD3 inh -3% and DT40 TDP1 CPT 15µM*.
For Cc1ccc(-c2cc(C(=O)N/N=C/c3c(C)nn(-c4ccccc4)c3C)n[nH]2)s1 the results were DT40 TDP1 no CPT 0.82µM*, S2 tox inconclusive, HepG2 tox -31%, TGFb SMAD3 inh 13µM* and DT40 TDP1 CPT 0.65µM*.
`O=C(Nc1ccc([N+](=O)[O-])cc1Br)c1cc2ccccc2nc1Cl` gave DT40 TDP1 no CPT -17%, S2 tox inactive, HepG2 tox 8%, ATXN2 expr inh -13%, TGFb SMAD3 inh 1% and DT40 TDP1 CPT -21%.
Screening COc1ccc(-c2csc(NC(=O)COC(=O)C3=COCCO3)n2)cc1 returned DT40 TDP1 no CPT -16%, S2 tox inactive, HepG2 tox -29%, TGFb SMAD3 inh -4% and DT40 TDP1 CPT 3%.
Screening Nc1cc(=O)[nH]c2c1CCC2 returned DT40 TDP1 no CPT -13%, HepG2 tox -21%, TGFb SMAD3 inh -1% and DT40 TDP1 CPT -1%.
O=C(CCS(=O)(=O)Cc1ccc(Cl)cc1)NCCc1ccccc1 was read as DT40 TDP1 no CPT 1%, S2 tox inactive, HepG2 tox 17%, ATXN2 expr inh 3%, TGFb SMAD3 inh 10% and DT40 TDP1 CPT -4%.
Screening NS(=O)(=O)c1ccc(N2N=C(c3ccccc3)CC2c2ccc(Br)cc2)cc1 (stereo not given) returned DT40 TDP1 no CPT inconclusive, S2 tox inconclusive, HepG2 tox 28µM*, ATXN2 expr inh inconclusive, TGFb SMAD3 inh inconclusive and DT40 TDP1 CPT inconclusive.
Screening CC(=O)Nc1ccc(Nc2ccc3c4c(cc(=O)n3C)-c3ccccc3C(=O)c24)cc1 returned DT40 TDP1 no CPT 6.5µM*, S2 tox inactive, HepG2 tox -4%, ATXN2 expr inh 4%, TGFb SMAD3 inh 11% and DT40 TDP1 CPT -25%.
C=CCOc1cccc(/C=C2\C(=O)N(Cc3ccc(C)cc3)C(C)=C2C(=O)OC)c1 was read as DT40 TDP1 no CPT 23µM*, S2 tox inactive, HepG2 tox -31%, ATXN2 expr inh inconclusive, TGFb SMAD3 inh inconclusive and DT40 TDP1 CPT inconclusive.
`CCOC(=O)C(C)N1C(=O)S/C(=C\c2ccc(-c3ccccc3C(=O)O)o2)C1=O` (stereo not given) gave DT40 TDP1 no CPT -2%, S2 tox inactive, HepG2 tox -5%, TGFb SMAD3 inh 4% and DT40 TDP1 CPT 2%.
Screening CC1(Oc2cccc(F)c2)CCN(Cc2ccc3ccccc3c2)C1 (stereo not given) returned DT40 TDP1 no CPT inconclusive, S2 tox inactive, HepG2 tox -28%, ATXN2 expr inh -8%, TGFb SMAD3 inh 9% and DT40 TDP1 CPT inconclusive.
For COc1ccc(CNC(=O)C2CCN(c3nc4ccccc4[nH]3)CC2)c(OC)c1 the results were DT40 TDP1 no CPT inconclusive, HepG2 tox -29%, TGFb SMAD3 inh 0% and DT40 TDP1 CPT 18µM*.
For Cc1ccccc1CCNC(=O)Cn1ccc2cc(S(=O)(=O)N3CCCC3)ccc21 the results were DT40 TDP1 no CPT inconclusive, S2 tox inactive, HepG2 tox -8%, ATXN2 expr inh 14%, TGFb SMAD3 inh 2% and DT40 TDP1 CPT 18µM*.
Screening CC1=C(C(=O)Nc2ccccc2)C(c2ccccc2C)n2nc(SCC(=O)c3ccc(C)cc3)nc2N1 (stereo not given) returned DT40 TDP1 no CPT 18µM*, S2 tox inactive, HepG2 tox 5%, ATXN2 expr inh -6%, TGFb SMAD3 inh 18% and DT40 TDP1 CPT 5.8µM*.
For CC[C@H](C)[C@H]1O[C@]2(CC[C@@H]1C)C[C@@H]1C[C@@H](CC=C(C)[C@@H](O[C@H]3C[C@H](OC)[C@@H](O[C@H]4C[C@H](OC)[C@@H](O)[C@H](C)O4)[C@H](C)O3)[C@@H](C)C=CC=C3CO[C@@H]4[C@H](O)C(C)=C[C@@H](C(=O)O1)[C@]34O)O2 the results were DT40 TDP1 no CPT 3.7µM*, S2 tox 3.5µM*, HepG2 tox 3.5µM*, ATXN2 expr inh 3.5µM*, TGFb SMAD3 inh 3.2µM* and DT40 TDP1 CPT 3.7µM*.
COc1ccc(-c2cnc3c(NC(C)=O)cc(-c4ccc(S(C)(=O)=O)cc4)cn23)cc1OC was read as DT40 TDP1 no CPT 18µM*, S2 tox inactive, HepG2 tox -18%, ATXN2 expr inh -3%, TGFb SMAD3 inh 0% and DT40 TDP1 CPT inconclusive.
For COc1ccc(C(CNC(=O)c2cccc(NS(=O)(=O)c3ccccc3)c2)N(C)C)cc1 (stereo not given) the results were DT40 TDP1 no CPT -17%, S2 tox inconclusive, HepG2 tox -24%, ATXN2 expr inh 8%, TGFb SMAD3 inh -8% and DT40 TDP1 CPT -26%.
